Most compounds without a hit are left out; they make up all but 7.5% or so of the library.
FLuc modulator: inhibits or activates purified firefly luciferase, miR-21 counter-screen | 6.9% of 360,000 active | purified FLuc, Km substrates, luminescence inhibition | Potency, µM (doses to about 57.5 µM), actives largely listed as inhibitors; also: nearly all actives have a fitted effect of over 55% in size
Target sequence (P08659 whole entry, looked up): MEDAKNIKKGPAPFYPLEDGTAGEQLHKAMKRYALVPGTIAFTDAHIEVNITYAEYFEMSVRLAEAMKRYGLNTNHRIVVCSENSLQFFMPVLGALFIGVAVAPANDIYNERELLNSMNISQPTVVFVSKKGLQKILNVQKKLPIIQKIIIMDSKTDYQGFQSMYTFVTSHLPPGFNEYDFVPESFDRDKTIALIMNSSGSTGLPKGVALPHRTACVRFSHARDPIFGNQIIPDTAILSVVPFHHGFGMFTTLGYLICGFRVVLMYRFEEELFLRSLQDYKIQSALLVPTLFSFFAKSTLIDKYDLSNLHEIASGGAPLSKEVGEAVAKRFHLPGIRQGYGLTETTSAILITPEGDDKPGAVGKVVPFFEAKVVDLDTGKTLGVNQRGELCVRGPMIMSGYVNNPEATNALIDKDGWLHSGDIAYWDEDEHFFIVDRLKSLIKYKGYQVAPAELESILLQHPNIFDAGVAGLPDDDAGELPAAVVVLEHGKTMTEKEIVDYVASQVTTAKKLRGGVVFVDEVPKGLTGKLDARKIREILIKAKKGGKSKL
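Purified P. pyralis luciferase (10nM final) with 10uM D-luciferin and 10uM ATP (Km levels) in 50mM Tris acetate pH 7.5, 10mM Mg acetate, 0.01% Tween-20, 0.05% BSA; qHTS 6-point titration, ~60 µM downward; luminescence read.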
NPC1 prom act: NPC1 promoter activation; Potency, µM (doses to about 9.22 µM), hits mostly activators; 2.4% of 320,000 active; Huh7 NPC1 promoter luciferase reporter, 24 h; also: nearly all actives have a fitted effect of over 60% in size
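Luciferase expression driven by the NPC1 promoter was measured in stably transfected Huh7 cells after a 24 h compound incubation, using a luciferase reagent and a luminescence read.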
Rab9 promoter act: activators of Rab9 promoter. Huh7 Rab9 promoter-luciferase reporter, luminescence, 24 h. Potency, µM (top dose mostly 9.22 µM), actives largely listed as activators. 2.8% of 320,000 active. AID 485297; also: nearly all actives have a fitted effect of over 60% in size
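Luminescence read-out: Huh7 cells stably expressing Rab9-luciferase, treated 24 h with compound at 37 °C, then lysed with luciferase reagent for 10 min at ambient before reading.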
ELG1 genotoxic: inducers of genotoxicity in HEK293T ELG1-luciferase cells. HEK293T ELG1-luciferase reporter, luminescence, 16 h. Potency, µM (highest dose often 46 µM), hits mostly activators. 1.3% of 330,000 active. AID 504466; also: nearly all actives have a fitted effect of over 60% in size
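DMSO vehicle served as control against compound-treated ELG1-luciferase HEK293T cells; exposure lasted 16 hr at 37 °C and 5% CO2, followed by ONE-Glo luminescence detection after 30 min.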
Luc counter: Kinase-Glo luciferase inhibition (counter-screen) | Q27757 | Kinase-Glo luciferase, ATP luminescence, 8 min | Potency, µM (highest dose often 38.3 µM), actives largely listed as inhibitors | 0.28% of 200,000 active | AID 1379; also: nearly all actives have a fitted effect of over 60% in size
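Substrate mix (final 50 mM imidazole pH 7.2, 50 mM KCl, 7 mM MgCl2, 10 uM ATP, 0.01% Tween 20, 0.05% BSA) plus pin-tool compound, then Kinase-Glo detection mix; 8 min ambient, luminescence read.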
SMN2 splice enh: enhancers of SMN2 splice variant expression; HEK293 SMN2-luciferase splicing reporter, luminescence, 30-36 h; Potency, µM (series often up to 46.1 µM), actives largely listed as activators; 2.8% of 210,000 active; also: nearly all actives have a fitted effect of over 55% in size
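HEK293 cells carry an SMN2 […]–luciferase reporter in which exon 7 inclusion puts luciferase in frame. Cells were plated 10-12 h before compound addition, then incubated 30-36 h at 37C. ONE-Glo luminescence was read; sodium butyrate at 4.5 mM final served as control.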
Of the large screens only hits and unclear results are named; the others gave an inactive call; ! = a repeat was not active. Calls follow the shape of the dose curve; as a rule, active = well fitted curve in the direction sought with a large enough effect; inconclusive = small, poorly fitted or top-dose-only effect, or another doubt; inactive = no such curve, though single readings can be large; an effect the other way counts as inactive or inconclusive.

CC(C)(C)C(=O)COC(=O)c1cccc(NC(=O)c2ccco2)c1	FLuc modulator inconclusive, SMN2 splice enh inconclusive
O=C(O)c1ccc(NC2=Nc3cccc4cccc2c34)cc1	FLuc modulator inconclusive, NPC1 prom act 1.6µM, Rab9 promoter act 1.6µM (no result: Luc counter, SMN2 splice enh)
CCc1ccc(NC(=O)c2ccc(CN3C(=O)C(C)=C(c4ccc(C)cc4)S3(=O)=O)cc2)cc1	none (no result: NPC1 prom act, Rab9 promoter act, ELG1 genotoxic, Luc counter, SMN2 splice enh)
CCCC[C@H]1COCCS(=O)(=O)N1Cc1ccccc1F	none (no result: Luc counter, SMN2 splice enh)
COc1ccc(-c2cc(C(=O)NCCc3ccc(OC)c(OC)c3)c3ccccc3n2)cc1	FLuc modulator 6.7µM (no result: NPC1 prom act, Rab9 promoter act, ELG1 genotoxic, Luc counter)
Cc1ccc(/C=C/C(=O)c2nc3ccccc3[nH]2)cc1	FLuc modulator 0.76µM, SMN2 splice enh inconclusive
COC(=O)Cc1nc(NC(=O)c2cccs2)sc1C	FLuc modulator 16.9µM, NPC1 prom act inconclusive, Rab9 promoter act inconclusive (no result: Luc counter, SMN2 splice enh)
O=C(CNC(=O)c1ccc(Br)cc1)c1ccccc1	FLuc modulator 4.8µM, NPC1 prom act 2.8µM, Rab9 promoter act 2µM, ELG1 genotoxic inconclusive (no result: Luc counter, SMN2 splice enh)
O=C(CSc1nccn1Cc1ccc(F)cc1)NCc1ccco1	none (no result: NPC1 prom act, Rab9 promoter act, ELG1 genotoxic, Luc counter, SMN2 splice enh)
CCOC(=O)c1c(NC(=O)/C=C/c2ccccc2)sc2c1CCCC2	none (no result: NPC1 prom act, Rab9 promoter act, ELG1 genotoxic, Luc counter)
O=C1C(=Cc2cccn2-c2ccc(O)cc2)C(=O)c2ccccc21	FLuc modulator 3.38µM
CN(Cc1ccccc1)C(=O)c1cccc(NC(=O)c2nsc3ccccc23)c1	FLuc modulator 9.5µM (no result: NPC1 prom act, Rab9 promoter act, ELG1 genotoxic, Luc counter, SMN2 splice enh)
CC(C)c1ccc(NC(=O)CSC2=Nc3ccccc3C3=NC(CCC(=O)NCc4cccs4)C(=O)N23)cc1 (stereo not given)	none (no result: NPC1 prom act, Rab9 promoter act, ELG1 genotoxic, Luc counter, SMN2 splice enh)
CCOC(=O)Cc1csc(N/N=C/c2ccc(C(F)(F)F)cc2)n1	none
C/C(=N\NC(=O)c1ccccc1O)c1ccc(NC(=O)c2ccccc2)cc1	FLuc modulator 21µM, NPC1 prom act inconclusive, Rab9 promoter act inconclusive (no result: Luc counter, SMN2 splice enh)
COc1ccc(C(=O)Oc2ccc(C(c3c(C)[nH][nH]c3=O)c3c(C)[nH][nH]c3=O)cc2)cc1	FLuc modulator 16.9µM (no result: NPC1 prom act, Rab9 promoter act, ELG1 genotoxic, Luc counter)
COc1ccc2c(c1OC)C(=O)N(c1cccc(/C=C/C(=O)O)c1)C2	FLuc modulator 3µM, ELG1 genotoxic inconclusive (no result: Luc counter, SMN2 splice enh)
O=C(/C=C/c1c(F)cccc1Cl)Nc1nc2ccccc2[nH]1	NPC1 prom act 3.2µM, Rab9 promoter act 2.8µM, ELG1 genotoxic inconclusive, SMN2 splice enh 7.1µM
CCOc1cc(/C=N/Nc2nc(C)cc(=O)[nH]2)ccc1O	FLuc modulator inconclusive (no result: Luc counter, SMN2 splice enh)
Cc1ccc(NC(=O)N2CCN3CCCCC3C2)cc1C (stereo not given)	none (no result: NPC1 prom act, Rab9 promoter act, ELG1 genotoxic, Luc counter, SMN2 splice enh)
Cc1cc(C)cc(Oc2coc3c(CN4CCN(C)CC4)c(O)ccc3c2=O)c1	none (no result: NPC1 prom act, Rab9 promoter act, ELG1 genotoxic, Luc counter)
CC(C)NC(=O)/C(C#N)=C/c1ccc2c(c1)OCCO2	FLuc modulator 9.5µM
O=C(Nc1ccccc1C(=O)Nc1ccc(Br)cn1)c1ccccc1Cl	FLuc modulator inconclusive (no result: Luc counter, SMN2 splice enh)
Cc1cc(O)ccc1Nc1nc(-c2sc(N)nc2C)cs1	FLuc modulator inconclusive
CC(C)[C@@H](N)C(=O)N/N=C/c1ccc2ncccc2c1	FLuc modulator inconclusive (no result: Luc counter, SMN2 splice enh)
O=C(CCn1c(=O)c2cccn2c2cccnc21)NCc1ccc(Cl)cc1	none (no result: NPC1 prom act, Rab9 promoter act, ELG1 genotoxic, Luc counter, SMN2 splice enh)
COC(=O)c1ccc(C(NC(=O)OCc2ccccc2)/C(F)=C/[C@@H](C)C(=O)N[C@@H](CO)Cc2ccccc2)cc1 (stereo not given in full)	none (no result: FLuc modulator, NPC1 prom act, Rab9 promoter act, ELG1 genotoxic)
CC(=O)Nc1sc(/C(C#N)=C/c2ccc(Cl)c(Cl)c2)nc1-c1ccc(C)cc1	none
O=C(NC[C@H](O)c1ccccc1)c1ccccc1	SMN2 splice enh 14µM (no result: FLuc modulator, NPC1 prom act, Rab9 promoter act, ELG1 genotoxic)
CC(=O)Nc1nc(C)c(-c2csc(Nc3cccc(C(C)=O)c3)n2)s1	FLuc modulator inconclusive, Rab9 promoter act 0.71µM (no result: Luc counter, SMN2 splice enh)
O=C(O)c1ccc(Nc2nc(-c3ccccc3)cs2)cc1	FLuc modulator 0.67µM, NPC1 prom act 0.4µM, Rab9 promoter act 0.4µM, SMN2 splice enh 2.5µM
Cc1ccc(NC(=O)C2CCN(c3nn4cc(-c5ccc(C)cc5)nc4s3)CC2)cc1	none (no result: NPC1 prom act, Rab9 promoter act, ELG1 genotoxic, Luc counter, SMN2 splice enh)
O=C1c2ccccc2NC(c2ccc(-c3ccc(F)cc3)o2)N1O (stereo not given)	FLuc modulator inconclusive, NPC1 prom act 2.8µM, ELG1 genotoxic inconclusive (no result: Luc counter, SMN2 splice enh)
O=C(Cc1ccc2cccnc2c1)c1ccc(O)cc1O	FLuc modulator 21µM, Rab9 promoter act inconclusive, ELG1 genotoxic inconclusive
OCc1cn(-c2ccccc2)nc1-c1ccco1	FLuc modulator 17µM, NPC1 prom act inconclusive, ELG1 genotoxic inconclusive
Cc1cc2nc(-c3cccc(NC(=O)C(C)C)c3C)oc2cc1C	FLuc modulator 0.48µM (no result: NPC1 prom act, Rab9 promoter act, ELG1 genotoxic, Luc counter, SMN2 splice enh)
COc1ccc(-c2cc(=O)c3cc(OC)ccc3o2)cc1	FLuc modulator 0.21µM, NPC1 prom act 0.5µM, Rab9 promoter act 0.25µM, ELG1 genotoxic inconclusive, SMN2 splice enh 0.89µM!
COc1ccc(/C=C2\N=C3CCCCCN3C2=O)cc1OC	FLuc modulator inconclusive
COCCNC(=O)Cn1cc(/C=N/NC(=O)c2ccc(Oc3ccc(O)cc3)cc2)c2ccccc21	FLuc modulator 11µM
CC(C)c1ccc(OCC(=O)N2CCCCCC2)c(Br)c1	FLuc modulator 21µM, NPC1 prom act inconclusive, Rab9 promoter act 2.8µM, ELG1 genotoxic inconclusive

Compound activity from PubChem BioAssay.
